DRD3 agonist = activates the human D3 dopamine receptor; P35462; D3R DiscoveRx beta-arrestin cells, luminescence, 90 min; max activation, %; 410,000 compounds, 0.58% hits; in the data active means max activation above about 30%; further: 0% is about no effect
Target sequence (P35462 whole entry, looked up): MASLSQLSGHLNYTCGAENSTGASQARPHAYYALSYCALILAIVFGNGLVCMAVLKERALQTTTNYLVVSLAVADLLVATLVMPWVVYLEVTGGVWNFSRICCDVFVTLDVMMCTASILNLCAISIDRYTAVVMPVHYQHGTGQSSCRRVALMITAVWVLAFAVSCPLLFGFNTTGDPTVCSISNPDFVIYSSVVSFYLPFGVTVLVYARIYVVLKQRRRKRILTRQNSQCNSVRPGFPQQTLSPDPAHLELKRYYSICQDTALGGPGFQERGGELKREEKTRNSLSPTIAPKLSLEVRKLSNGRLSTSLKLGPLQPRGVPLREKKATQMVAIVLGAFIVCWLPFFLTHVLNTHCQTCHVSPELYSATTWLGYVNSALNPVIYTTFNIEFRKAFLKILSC
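Agonist-mode cell screen: cells plated at 1500/well and incubated overnight at 37 °C, then exposed to library compounds for 90 min at 37 °C. Detection reagent was added for 30–60 min at room temperature, and luminescence was read.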
IL-1B inflam inh = blocks inflammasome-driven IL-1 beta release; activity change, % at 57.5 µM; 360,000 compounds, 4.7% hits; THP-1 LPS/ATP IL-1B secretion, AlphaLISA, 16 h; stronger effect = lower value; in the data active means activity change below about -50%; inconclusive means mostly about -30% to -49%; further: on the % scale 0 is the no-effect control and ±100 the full control effect
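THP-1 cells pretreated 1 hr with compounds (up to 57.5 uM final), then stimulated with LPS (250 ng/mL final) plus ATP (1.25 mM final); secreted IL-1B measured by AlphaLISA after 16 hr, decreased signal indicating inhibition.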
D3 antag = blocks the human D3 dopamine receptor; P35462; max response, negative = inhibition, %; 360,000 compounds, 2.5% hits; D3R cells, DiscoveRx beta-arrestin luminescence, antagonist mode; stronger effect = lower value; in the data active means max response below about -50%; inconclusive means no clear call, values can overlap the other calls; further: on the % scale 0 is the no-effect control and ±100 the full control effect
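Cells expressing the human receptor were seeded at 1500 cells/well, incubated overnight at 37 degrees C in 5% CO2, then exposed to library compounds with dopamine controls for 90 minutes at 37 degrees C before luminescent detection.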
ClpP mod = qHTS Assay for Activators of ClpP. ATP-dependent Clp protease proteolytic subunit (Bacillus subtilis (strain 168)), P80244. purified B. subtilis ClpP, FRET peptide cleavage, 20 min. Potency, µM (top dose mostly 57.5 µM), for inactives: top-dose activity change, negative = active. 340,000 compounds, 1.9% hits. AID 651965, 2013; active means well fitted falling curve with a large enough effect; inconclusive means small, poorly fitted or top-dose-only effect; inactive means no such curve, though single readings can be large or run the other way; further: potency means the concentration at half of the fitted maximal effect; the source files actives as falling curves though it sought activators and does not explain the sign; nearly all actives have a fitted effect of over 65% in size
Target sequence (P80244 whole entry, looked up): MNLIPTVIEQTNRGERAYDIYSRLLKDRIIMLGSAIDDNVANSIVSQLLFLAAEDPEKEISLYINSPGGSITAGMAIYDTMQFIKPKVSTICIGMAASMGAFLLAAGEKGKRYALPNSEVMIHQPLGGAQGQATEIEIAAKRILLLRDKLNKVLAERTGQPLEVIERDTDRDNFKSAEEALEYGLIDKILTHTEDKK
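Buffer: 100 mM Tris/HCl pH8, 100 mM KCl, 0.05% low protease BSA, 2.5% glycerol, 0.01% Tween-20. ClpP 10 microg/mL final; 20 min RT; delta FRET normalized to ADEP and DMSO controls.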
DT40 TDP1 no CPT = qHTS for Inhibitors of human tyrosyl-DNA phosphodiesterase 1 (TDP1): qHTS in cells in absence of CPT; AID 686978, 2013; 420,000 compounds, 15% hits; Potency, µM (titrated, usually from 46.2 µM), for inactives: top-dose activity change, negative = growth inhibition, actives largely listed as inhibitors; DT40 Tdp1-/- hTDP1 cells, no CPT, ATP luminescence, 48 h; further: potency means the concentration at half of the fitted maximal effect; on the % scale 0 is the no-effect control and ±100 the full control effect; nearly all actives have a fitted effect of over 55% in size
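A cellular qHTS used chicken DT40 cells lacking endogenous Tdp1 but carrying stably transfected human TDP1. Compounds were applied without camptothecin, and cell growth kinetics were judged by ATP-dependent luminescence after ≥48 hr.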
DT40 TDP1 CPT = DT40-hTDP1 cell growth loss with CPT; chicken DT40 Tdp1-/-;hTDP1 cells + 20 nM CPT, ATP luminescence, 48 h; Potency, µM (series often up to 46.2 µM), for inactives: at the highest dose activity change, negative = growth inhibition, actives largely listed as inhibitors; 420,000 compounds, 12% hits; AID 686979; further: potency means the concentration at half of the fitted maximal effect; on the % scale 0 is the no-effect control and ±100 the full control effect; nearly all actives have a fitted effect of over 55% in size
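Chicken DT40 Tdp1-/- cells complemented with human TDP1, 400 cells/well, exposed to compounds plus 20 nM camptothecin for at least 48 h at 37 C; viability read as ATP content by CellTiter-Glo luminescence.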
* = called active by the depositor; u = inconclusive; x = not tested or not shown. Most compounds without a hit are left out; they make up all but 21% or so of the library. Unless noted, the call rests on the fitted dose curve; in most records, active means well fitted inhibition curve with a large enough effect; inconclusive means small, poorly fitted or top-dose-only effect; inactive means flat fitted curve, though single readings scatter.

SMILES | DRD3 agonist | IL-1B inflam inh | D3 antag | ClpP mod | DT40 TDP1 no CPT | DT40 TDP1 CPT
CCCCC1=NN(C(=O)c2cccnc2)C(O)(C(F)(F)F)C1 (stereo not drawn) | -18 | 23 | -15 | -2% | 1µM* | 1.5µM*
CCN(CC)CCOC(=O)C(Cc1ccco1)Cc1cccc2ccccc12 (stereo not drawn) | -20 | -57* | u | x | u | u
CN(c1ccccc1)S(=O)(=O)c1cccc(C(=O)NC2CC(C)(C)NC(C)(C)C2)c1 | -1 | -25 | 3 | 2% | -15% | -24%
Cc1ccc(S(=O)(=O)N2CCCCC2C)cc1[N+](=O)[O-] (stereo not drawn) | 2 | -7 | -8 | 1% | 15µM* | 12µM*
Cc1ccc(-n2c(C)nn(Cc3ccc([N+](=O)[O-])cc3)c2=O)cc1 | -5 | -5 | 0 | x | -24% | -15%
COc1cc(C2NC(=O)CCC2[N+](=O)[O-])c(OC)cc1Br (stereo not drawn) | 3 | 5 | 10 | 0% | 1% | 8%
COc1ccc(NCc2cc3ccc(OC)cc3n(CC(=O)Nc3ccc(C)c(C)c3)c2=O)cc1 | 4 | x | x | 1% | x | x
O=C(Cn1ccccc1=O)NCc1ccc(F)cc1 | -2 | 8 | u | x | 3% | 6%
COc1ccc(NC(=O)c2ccc([N+](=O)[O-])o2)cc1 | -10 | -96* | -9 | x | 23µM* | 16µM*
CCc1ccc(NC(=O)C(C)OC(=O)C2CCN(c3ccc(C(F)(F)F)cn3)CC2)cc1 (stereo not drawn) | 7 | -7 | 17 | u | u | -26%
COc1cc2oc(=O)cc(-c3ccc(-c4ccc(F)c(Cl)c4)cc3)c2c(OC)c1OC | -18 | 24 | 21 | -2% | 15µM* | 18µM*
CCOC(=O)c1cccc(Nc2cc(-c3ccccc3)ncn2)c1 | 8 | x | x | u | 15µM* | 15µM*
Cc1noc(C)c1C(=O)Nc1nc(C23CC4CC(CC(C4)C2)C3)cs1 | 4 | -58* | 55 | -6% | 18µM* | u
COc1ccc(N(CC(=O)Nc2ccc(Cl)cc2C)S(=O)(=O)c2ccccc2)c(OC)c1 | -3 | x | x | 0% | 18µM* | u
CCn1nc(C(=O)Nc2nc(-c3ccccn3)cs2)c2ccccc2c1=O | 5 | 1 | 64 | -1% | 3.3µM* | 2.9µM*
O=C1NC[C@H](CCCCN2C[C@H](Cc3ccccc3)N(CCc3ccc(O)cc3)C(=O)C2=O)N(CCC2CCCCC2)C1=O | 0 | -57* | 1 | 3% | u | u
Cc1ccc(C(=O)c2oc3ccccc3c2NC(=O)Cc2coc3c(C)c(C)ccc23)cc1 | 3 | x | x | -2% | -5% | -2%
COCCCN1C(=O)c2ccc(C(=O)NCc3ccccn3)cc2C1=O | -19 | 18 | -8 | x | 5% | 27%
CN(C)c1ccc(C2NC(=O)c3ccccc3N2)cc1 (stereo not drawn) | 0 | 2 | 9 | 38% | -15% | -49%
CSCCC(NC(=O)c1ccccc1Cl)C(=O)Nc1cccc(S(=O)(=O)N2CCCC2)c1 (stereo not drawn) | -4 | 0 | -16 | -6% | u | u
COc1ccc(S(=O)(=O)N(C(C)=O)c2ccc(OC(C)=O)c3ccccc23)cc1[N+](=O)[O-] | -3 | 124 | -17 | -4% | 3.7µM* | 3.3µM*
CCc1nnc(NC(=O)CSc2nnc3c(C)cc4c(C)ccc(C)c4n23)s1 | 1 | 30 | 6 | u | 4.6µM* | 3.7µM*
COc1ccccc1N1CCN(S(=O)(=O)c2c(C)sc3ncn(CC(=O)Nc4ccc(C(C)C)cc4)c(=O)c23)CC1 | -6 | x | x | 1% | u | u
CCN(CC)CCOC(=O)c1ccc(N)cc1Cl | -9 | x | x | x | -11% | -3%
Cc1cc2nc(-c3nnnn3-c3c(C)cccc3C)c(=O)[nH]c2cc1C | 7 | -1 | 74 | -13% | 16µM* | u
SMILES | DRD3 agonist | IL-1B inflam inh | D3 antag | ClpP mod | DT40 TDP1 no CPT | DT40 TDP1 CPT
COc1cccc(Nc2ncc3nc(CCc4ccccc4)c(=O)n(CCC#N)c3n2)c1 | x | x | x | x | -13% | 4%
Cc1nc2c(c(C)nn2C(C)(C)C)c(C)c1CCC(=O)Nc1ccc(Br)cc1Br | 3 | x | x | -8% | 26µM* | u
CCN(C(=O)Cn1cc(S(=O)(=O)Cc2ccccc2Cl)c2ccccc21)c1ccccc1 | 4 | x | x | 0% | 23µM* | 16µM*
O=C(COC(=O)/C=C/c1ccco1)NCCc1ccccc1 | 1 | -7 | 7 | 1% | 3% | -3%
Cc1nn(S(=O)(=O)c2ccc(Cl)cc2)c(C)c1Sc1ccc([N+](=O)[O-])cc1 | -13 | -10 | 6 | -2% | 16µM* | 16µM*
Cc1ccc(C)n1-c1cccc(S(=O)(=O)N2CCOCC2)c1 | 5 | u | 2 | x | u | -1%
CCOc1ccc(C(=O)COC(=O)c2cc([N+](=O)[O-])ccc2N2CCOCC2)cc1 | 7 | 47 | 7 | x | u | u
COC(=O)CCCn1nc(NC(=O)c2ccco2)cc1C | 1 | 17 | 25 | 0% | 0% | -1%
COCCCCOc1cc2nc(N3CCCN(C)CC3)nc(NC3CCN(C)CC3)c2cc1OC | x | x | x | 5% | 11µM* | 13µM*
COc1cccc(CNC(=O)c2ccc(CSc3nc4ccncc4n3Cc3cccc(C)c3)cc2)c1 | -14 | x | x | u | 16µM* | 21µM*
CC1CCCC(NC(=O)C2N(CCCN3CCCC3)C(=O)C3C(C(=O)Nc4ccc(Cl)cc4)C4C=CC32O4)C1C (stereo not drawn) | -17 | -65* | 2 | x | u | -22%
Cc1ccc(CC(=O)c2ccc(Cl)cc2)cc1 | -3 | -9 | 2 | x | -9% | 16%
COc1ccc(-c2noc(N3CCN(c4ccc(C)cc4)C(C)C3)n2)cc1OC (stereo not drawn) | 19 | x | x | 0% | 16µM* | u
Cc1nc2ccccc2c(=O)n1/N=C/c1cn(-c2ccccc2)nc1-c1cccs1 | 0 | 1 | 15 | 9% | 21µM* | u
Cc1cc(C)nc(SCCn2c(N3CCOCC3)nc3c2c(=O)[nH]c(=O)n3C)n1 | 0 | 43 | 0 | 0% | 7% | -6%
CC1(C(=O)Nc2cccc(OC(F)(F)F)c2)Cc2c(-c3ccc4c(c3)OCO4)ccnc2O1 (stereo not drawn) | -7 | 90 | u | 4% | u | 21µM*
NC(Cc1c[nH]c2ccccc12)C(=O)NCC(=O)O (stereo not drawn) | x | x | x | x | 10% | -4%
Cc1cc(C)nc(-n2nc(C)cc2NC(=O)c2cccc(S(=O)(=O)N3CCOCC3)c2)n1 | 3 | -8 | 7 | -3% | 21µM* | u
O=C(c1ccco1)N1CCC2(CCCN(c3ccccc3)C2)CC1 | x | x | x | x | u | -5%

High-throughput results deposited in PubChem BioAssay by National Center for Advancing Translational Sciences (NCATS).
